Our source for the outcome and AC50 values is PubChem BioAssay (EPA / NIEHS).

Inconclusive results are not listed. The source made the active and inactive calls. Rule for the calls: active = hit-call score of the fitted dose curve at least 0.9, where 1 is the maximum; inconclusive = response in the unintended direction; inactive = score below 0.9.

Estrogen receptor (Homo sapiens), sequence (P03372 whole entry, looked up): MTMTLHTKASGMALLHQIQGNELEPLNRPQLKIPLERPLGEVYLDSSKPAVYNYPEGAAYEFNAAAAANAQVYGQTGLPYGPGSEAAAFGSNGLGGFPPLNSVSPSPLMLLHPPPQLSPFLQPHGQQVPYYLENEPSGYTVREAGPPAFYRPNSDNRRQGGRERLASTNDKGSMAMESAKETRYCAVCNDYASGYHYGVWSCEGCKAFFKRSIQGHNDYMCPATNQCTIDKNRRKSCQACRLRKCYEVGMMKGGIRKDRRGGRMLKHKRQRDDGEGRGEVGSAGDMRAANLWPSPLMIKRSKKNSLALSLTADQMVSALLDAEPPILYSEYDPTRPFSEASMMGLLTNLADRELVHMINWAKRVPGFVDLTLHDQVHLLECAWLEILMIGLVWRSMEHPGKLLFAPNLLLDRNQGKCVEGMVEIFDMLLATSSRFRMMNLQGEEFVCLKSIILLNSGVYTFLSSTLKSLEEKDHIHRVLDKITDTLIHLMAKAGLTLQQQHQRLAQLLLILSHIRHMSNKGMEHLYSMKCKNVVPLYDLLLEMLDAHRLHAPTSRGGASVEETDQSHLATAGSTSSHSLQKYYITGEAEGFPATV

The target in the experiment is Estrogen receptor (Homo sapiens) (UniProt P03372). The experiment can be described thus: NVS_NR_hER: NovaScreen (NVS) Nuclear Receptor Binding Assay for human Estrogen Receptor (ER) (AID 2283348). As for the experimental part:
NVS_NR_hER is a biochemical, single-readout assay that uses extracted gene-proteins from MCF7 in a cell-free assay. Measurements were taken 18 hours after chemical dosing in a 96-well plate.NVS_NR_hER is one of one assay component(s) measured or calculated from the NVS_NR_hER assay. It is designed to make measurements of radioligand binding, a form of binding reporter, as detected with scintillation counting signals by Lysate-based radiodetection technology.Data from the assay component NVS_NR_hER was analyzed into 1 assay endpoint. This assay endpoint, NVS_NR_hER, was analyzed in the positive analysis fitting direction relative to DMSO as the negative control and baseline of activity. Using a type of binding reporter, loss-of-signal activity can be used to understand changes in the binding as they relate to the gene ESR1. Furthermore, this assay endpoint can be referred to as a primary readout, because the performed assay has only produced 1 assay endpoint. To generalize the intended target to other relatable targets, this assay endpoint is annotated to the nuclear receptor intended target family, where the subfamily is steroidal.
Binding assays used specific radioligands (tritiated, iodinated) with non-radioactive competitive displacement ligands in agonist or antagonist protocols (as indicated) and various reference compounds and inhibitors to titrate specific binding to receptors and transporters. Most enzyme assays (CYPs, kinases, phosphatases, proteases, HDACs) used recombinant protein and specific substrates (fluorescence mostly, some colorimetric and radioactive) and inhibitors, followed by a biochemical separation of substrate and product. All assays for the biochemical HTS were initially run in duplicate at a single concentration (10 uM for CYP450 assays and 25 uM for all others). […] Each assay was run with positive and negative controls, and concurrent controls on every plate. The follow-up (secondary) screen tested active chemical-pairs in concentration series, as well as a few additional assays not tested in the primary screen, some selected negative inactives, and several cases re-run in the concentration series for confirmatory purposes.
For the compound `O=C(Cl)OCCOCCOC(=O)Cl`, the outcome was inactive. Consider `CC(=Cc1ccccc1)[N+](=O)[O-]`, for which the outcome was inactive. On the same count and under the same terms, next, `CCCCCCCCCCCCCCC(Br)C(=O)O` (stereo not drawn): “inactive”; `CC(C)(C)c1cc([N+](=O)[O-])cc(C(C)(C)C)c1O`: “inactive”. The same measure, in the same setting: next, `C=CC(=O)[O][Sn]([CH2]CCC)([CH2]CCC)[CH2]CCC`: “inactive”. The same measure, in the same setting: the result for `O=S1OC[C@@H]2[C@H](CO1)[C@]1(Cl)C(Cl)=C(Cl)[C@@]2(Cl)C1(Cl)Cl` (stereo partly drawn) reads “inactive”; that for `CC(C)N(C(=O)CCl)c1ccccc1`, “inactive”; that for `CCC[CH2][Sn]([Cl])([Cl])[CH2]CCC`, “inactive”. Turning to `Nc1ccc(Br)cc1`, the compound was classed as inactive. For `CC(C)[C@@H](Nc1ccc(C(F)(F)F)cc1Cl)C(=O)OC(C#N)c1cccc(Oc2ccccc2)c1` (stereo partly drawn), the result was inactive. The same measure, in the same setting: next, `Cc1cc(C(C)(C)c2ccc(O)c(C)c2)ccc1O`: “inactive”; `Cc1cc(SCc2sc(-c3ccc(C(F)(F)F)c(F)c3)nc2C)ccc1OCC(=O)O`: “inactive”. The same measure, in the same setting: the result for `O=S1(=O)OC(c2cc(Br)c(O)c(Br)c2)(c2cc(Br)c(O)c(Br)c2)c2ccccc21` reads “inactive”; that for `C=CC(=O)OCC(COC(=O)C=C)(COC(=O)C=C)COC(=O)C=C`, “inactive”.

For the compound `O=C(NC(=O)c1c(F)cccc1F)Nc1cc(Cl)c(Oc2ncc(C(F)(F)F)cc2Cl)c(Cl)c1`, the result was inactive. Still for that read-out and setting: the result for `CCCCCCCCCCCCBr` reads “inactive”; that for `O=[N+]([O-])c1c2ccccc2cc2ccccc12`, “inactive”.

Turning to `CCOCn1c(-c2ccc(Cl)cc2)c(C#N)c(Br)c1C(F)(F)F`, the compound was classed as inactive. On to `CCCCC(CC)C(=O)Cl` (stereo not drawn), for which the result was inactive.

As for `O=S(=O)(Oc1ccc(Cl)cc1)c1ccc(Cl)cc1`, the call was inactive. Same read-out and setting: next, `Oc1ccc(Cc2ccc(O)cc2)cc1`: “inactive”. As a reminder, the AC50 is the concentration at which the activity in the assay is half-maximal. As to `O=C1c2ccccc2C(=O)C1C(=O)C(c1ccccc1)c1ccc(Cl)cc1` (stereo not drawn), the AC50 was 17.6 µM (active). Turning to `OC(c1ccc(Cl)cc1)(c1ccc(Cl)cc1)c1cccnc1`, the compound was called inactive. Same read-out and setting: next, `O=c1[nH]c2ccccc2n1C1CCN(CCCC(c2ccc(F)cc2)c2ccc(F)cc2)CC1`: “inactive”; `c1csc(-c2ccc(-c3cccs3)s2)c1`: “inactive”; `O=[N+]([O-])c1ccc(Cl)c([N+](=O)[O-])c1`: “inactive”. Still for that read-out and setting: the result for `O=C(Nc1ccc(Br)cc1)c1cc(Br)cc(Br)c1O` reads “inactive”; that for `O=[N+]([O-])c1ccc(Nc2ccccc2)cc1`, “inactive”.
